Screening results (PubChem)
Rv3671c inh = inhibits the M. tuberculosis serine protease Rv3671c; P9WHR9; inhibition, % at 5.96 µM; hit rate 0.048% among 320,000; AID 2606; in the data active = inhibition above about 38%;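 also: extracellular domain of Rv3671c used as enzyme; 0% = enzyme with DMSO and 100% = no enzyme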
CCHF vOTU inh-1 = CCHFV vOTU protease inhibition; inhibition, % at 11.5 µM; Pep-AMC fluorescence; AID 651958; hit rate 0.55% among 370,000; also: 0% = vehicle wells with enzyme and 100% = no enzyme wells
RecA intein inh = blocks M. tuberculosis RecA intein splicing | inhibition, % (no concentration beside the values) | AID 2221 | hit rate 0.75% among 290,000 | cell-free RecA intein splicing, fluorescence | P9WHJ3; in the data active = inhibition above about 30%;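 also: 0% = vehicle wells and 100% = reference inhibitor control wells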
Target sequence (P9WHJ3 whole entry, looked up): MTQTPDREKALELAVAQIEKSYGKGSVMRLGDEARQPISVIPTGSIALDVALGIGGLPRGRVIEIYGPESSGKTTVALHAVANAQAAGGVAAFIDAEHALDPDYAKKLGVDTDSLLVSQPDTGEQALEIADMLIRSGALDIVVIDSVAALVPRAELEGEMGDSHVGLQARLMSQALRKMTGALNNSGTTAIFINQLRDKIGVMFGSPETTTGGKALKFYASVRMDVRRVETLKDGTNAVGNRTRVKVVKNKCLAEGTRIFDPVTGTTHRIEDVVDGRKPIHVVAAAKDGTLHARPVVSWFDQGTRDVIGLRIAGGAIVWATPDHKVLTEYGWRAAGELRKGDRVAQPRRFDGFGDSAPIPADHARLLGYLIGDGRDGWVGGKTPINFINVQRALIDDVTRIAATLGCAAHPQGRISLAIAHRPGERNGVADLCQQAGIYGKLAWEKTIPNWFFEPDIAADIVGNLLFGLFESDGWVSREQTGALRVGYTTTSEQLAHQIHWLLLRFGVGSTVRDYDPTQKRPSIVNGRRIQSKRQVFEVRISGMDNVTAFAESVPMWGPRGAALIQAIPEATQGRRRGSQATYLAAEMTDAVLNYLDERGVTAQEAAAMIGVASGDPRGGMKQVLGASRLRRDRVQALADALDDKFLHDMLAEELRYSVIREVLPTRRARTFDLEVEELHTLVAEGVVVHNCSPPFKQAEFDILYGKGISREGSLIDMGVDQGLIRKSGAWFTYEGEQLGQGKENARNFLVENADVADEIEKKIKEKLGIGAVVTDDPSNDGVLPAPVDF
Mtb bLac sens = beta-lactam sensitization of Mtb H37Rv; M. tuberculosis H37Rv growth with meropenem, percent inhibition; inhibition, % at 25 µM; hit rate 0.27% among 330,000; call rule not given here;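 also: growth measured after seven days incubation then overnight dye step; 0% = bacteria only wells and 100% = bacteria with antibiotic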
UGM FP inh = inhibitors of M. tuberculosis UDP-galactopyranose mutase; P9WIQ1; inhibition, % at 10 µM; AID 504406; hit rate 0.06% among 320,000; purified UGM, fluorescence polarization probe displacement; in the data active = inhibition above about 10%, passing the limit was not always enough
CCHF vOTU inh-2 = confirmation of CCHF virus vOTU protease inhibitors; hit rate 17% among 1,900; inhibition, % at 11.5 µM; Recombinant CCHFV vOTU, Pep-AMC fluorescence; shares compounds with CCHF vOTU inh-1
* hit, by the source's call; . = not tested or not shown. Hits are enriched below; roughly 1.2% of the tested compounds scored in any of these assays. Rule as the data show it, unless noted: active = inhibition above about 30%; inactive = the rest.

SMILES	Rv3671c inh	CCHF vOTU inh-1	RecA intein inh	Mtb bLac sens	UGM FP inh	CCHF vOTU inh-2
CCc1nnc(NS(=O)(=O)c2ccc(NC(=O)/C=C/c3ccccc3Cl)cc2)s1	-38	35*	9	-4	2	5
CC(C)Cn1c(N)c(C(=O)COC(=O)c2c(O)c(Cl)cc(Cl)c2Cl)c(=O)n(C)c1=O	-20	41*	.	0	-9	-5
COc1ccc(C(=O)CSc2nnc(NC(=O)C3CC(=O)N(c4ccccc4)C3)s2)cc1 (stereo unspecified)	-30	4	-1	0	-1	.
COc1ccc2c(c1)NP(=S)(c1ccccc1)N2C (stereo unspecified)	.	38*	.	.	.	-18
Cc1ccc(NC(=O)C(c2ccccc2)N2CCN(CC(=O)N3CCOCC3)CC2)cc1 (stereo unspecified)	-4	34*	.	1	1	-7
Cc1ccc(Sc2ncccc2[N+](=O)[O-])cc1	1	0	-12	4	4	.
CC(C)(C)c1ccc(-n2nc(C(N)=O)c(O)cc2=O)cc1	1	12	-4	-6	1	.
CC1(C)OC(=O)C(=NNc2ccccc2[N+](=O)[O-])C(=O)O1	-6	30*	-1	-4	-2	-2
CC1Cc2nc(SCC(N)=O)n(C)c(=O)c2S1 (stereo unspecified)	-1	32*	-2	3	2	-9
Cc1cc(C)nc(SCC(=O)N(C)CC(=O)Nc2c(Cl)cccc2Cl)n1	-4	34*	1	-12	3	-11
COC(=O)c1ccc(COc2nc(C)cc(C)c2C#N)o1	-14	32*	2	-7	1	-2
CN1CCN(c2nc(-c3ccco3)cc(C(F)(F)F)n2)CC1	1	.	-1	-3	1	.
CC(C1=CCCCC1)c1cnn(C)c1 (stereo unspecified)	.	7	.	.	.	.
CC(=O)N1CCn2c3c(c(=O)c4cc(C)ccc42)CCC31 (stereo unspecified)	-80	101*	.	4	1	16
O=S(=O)(Nc1c(S(=O)(=O)c2ccccc2)c2nc3ccccc3nc2n1C1CCCCC1)c1ccccc1	-59	94*	-21	-2	0	64*
CCCOc1ccc(N2C(=O)CC(N(CCc3ccc(OC)cc3)C(=O)/C=C/C(=O)O)C2=O)cc1 (stereo unspecified)	7	-10	4	-8	0	.
CC1(Cc2cccc(C(F)(F)F)c2)C(=O)Nc2ccc(-c3ccc(F)c(Cl)c3)cc21 (stereo unspecified)	.	32*	.	.	.	-1
Cc1cc2cc(C(c3nnnn3Cc3ccco3)N3CCc4ccccc4C3)c(=O)[nH]c2cc1C (stereo unspecified)	-14	61*	0	91	-2	-10
CC(C)(C)c1[nH]nc2c1C(c1ccsc1)C(C#N)=C(N)O2 (stereo unspecified)	-12	-3	27	-4	1	.
COc1ccc(CN2CN3CCc4ccccc4C3CS2(=O)=O)cc1 (stereo unspecified)	.	-8	.	.	.	.
CN(C)C(CNC(=O)c1ccc(NS(=O)(=O)c2ccc3[nH]c(=O)[nH]c3c2)cc1)c1ccccc1 (stereo unspecified)	2	31*	0	-5	0	-16
CC(C)(C)CC(C)(C)NC(=O)CSCC(=O)Nc1ccc2ccccc2c1	-22	30*	4	86	6	12
CC1CCc2c(sc(NC(=O)c3ccccc3C(=O)O)c2C#N)C1 (stereo unspecified)	4	7	-1	-4	-1	.
CC(C)CNC(=O)C1(C)CCCCCN1Cc1ccccc1-c1ccccc1 (stereo unspecified)	.	35*	.	.	.	9
COc1cc2c(cc1O)CC1c3c(cc(O)c(OC)c3-2)CCN1C (stereo unspecified)	0	5	-5	0	0	.
SMILES	Rv3671c inh	CCHF vOTU inh-1	RecA intein inh	Mtb bLac sens	UGM FP inh	CCHF vOTU inh-2
O=C(OC12CCCN(C1)/C(=C/c1cccc(Cl)c1)C2)c1ccco1 (stereo unspecified)	.	10	.	.	.	.
CCS(=O)(=O)c1ccc2oc(Nc3ccc(C(C)(C)C)cc3)nc2c1	-12	30*	2	4	0	-9
COc1ccccc1NS(=O)(=O)c1cccc(-n2c(O)c(C=Nc3ccccc3C(=O)O)c3ccccc3c2=O)c1	8	38*	19	-5	7	37*
CCCCCCn1c(=O)n2n(c1=O)C[C@]1(OC(=O)NCC3CCCCC3)CN(S(=O)(=O)c3ccc(C)cc3)C[C@]1(O)C2	.	32*	.	.	.	8
Nc1nc(-c2ccc3c(c2)OCCO3)cs1	9	-1	-2	95	1	.
COC(=O)[C@]12C[C@H](CC(=O)N3CCN(C(=O)C4CC4)CC3)C(=O)N(Cc3ccccc3)C1=C[C@H](COCc1ccccc1)O[C@@H]2C	.	-2	.	.	.	.
FC(F)(F)c1ccccc1NC(=S)OC1CCC12CCC(c1ccccc1)CC2 (stereo unspecified)	.	4	.	.	.	.
